Our source for the outcome and AC50 values is PubChem BioAssay (EPA / NIEHS).

As a reminder, the AC50 is the concentration giving half of the maximal activity seen.

Assay [1] can be described thus: ATG_DR4_LXR_CIS: Attagene CIS-FACTORIAL HepG2 Assay for human Liver X Receptor (LXR), DR4 submotif (AID 2282929). The note with it: HepG2 Attagene DR4 cis-reporter, mRNA transcription; actives raise or lower the signal. The method, boiled down: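 Fluorescence intensity of labelled reporter cDNA fragments, separated by capillary electrophoresis, gives the signal. HepG2 cells bearing cis-regulated reporter constructs were treated 24 h; activity fitted bidirectionally relative to DMSO negative control.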

Assay [2] in a line: ATG_Ets_CIS: Attagene CIS-FACTORIAL HepG2 Assay for human Erythroblast Transformation Specific (ETS) (AID 2282941). Particulars: HepG2 ETS cis-reporter transcription, actives raise or lower the signal. In short, it runs like this: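 Multiplexed reporter transcript profiling: HepG2, 24 h treatment, total RNA to cDNA, PCR, 6-FAM labelling, HpaI cut, capillary electrophoresis. Gain- or loss-of-signal fitted against DMSO.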

For assay [3], the target named is Hypoxia-inducible factor 1-alpha (Homo sapiens) (UniProt Q16665). The experiment in a line: ATG_HIF1a_CIS: Attagene CIS-FACTORIAL HepG2 Assay for human Hypoxia Inducible Factor 1 (HIF1A) (AID 2282951). Particulars: HepG2 Attagene cis-factorial HIF1a reporter transcription; actives raise or lower the signal. The method, boiled down: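 Fluorescence intensity of capillary-separated, 6-FAM-labelled reporter amplicons gives mRNA induction in HepG2 cells carrying transfected cis-promoter reporter units; cells exposed 24 h, responses fitted up or down from DMSO.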
Sequence of Hypoxia-inducible factor 1-alpha (Homo sapiens) (Q16665 whole entry, looked up): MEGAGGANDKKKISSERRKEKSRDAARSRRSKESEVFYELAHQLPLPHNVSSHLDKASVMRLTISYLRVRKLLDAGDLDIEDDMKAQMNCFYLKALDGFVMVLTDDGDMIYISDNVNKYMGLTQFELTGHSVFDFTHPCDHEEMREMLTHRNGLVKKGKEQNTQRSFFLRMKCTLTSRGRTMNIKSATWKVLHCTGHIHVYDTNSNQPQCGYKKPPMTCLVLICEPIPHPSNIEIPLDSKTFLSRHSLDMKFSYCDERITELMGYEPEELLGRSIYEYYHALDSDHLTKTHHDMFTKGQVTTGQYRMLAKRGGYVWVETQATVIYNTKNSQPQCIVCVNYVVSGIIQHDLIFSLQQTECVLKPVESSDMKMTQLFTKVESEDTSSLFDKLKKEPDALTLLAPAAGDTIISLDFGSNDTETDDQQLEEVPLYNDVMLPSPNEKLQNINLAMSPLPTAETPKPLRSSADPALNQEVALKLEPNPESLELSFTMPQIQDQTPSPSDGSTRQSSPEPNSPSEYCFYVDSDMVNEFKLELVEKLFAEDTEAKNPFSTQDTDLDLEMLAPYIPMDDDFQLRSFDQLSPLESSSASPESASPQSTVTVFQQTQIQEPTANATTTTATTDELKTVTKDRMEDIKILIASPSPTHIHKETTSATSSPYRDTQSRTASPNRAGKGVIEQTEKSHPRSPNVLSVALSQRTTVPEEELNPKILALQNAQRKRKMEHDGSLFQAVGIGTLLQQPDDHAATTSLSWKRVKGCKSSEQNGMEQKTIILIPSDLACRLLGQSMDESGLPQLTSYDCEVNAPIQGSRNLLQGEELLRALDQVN

Assay [4] addresses Hepatocyte nuclear factor 6 (Homo sapiens) (UniProt Q9UBC0). The experiment in a line: ATG_HNF6_CIS: Attagene CIS-FACTORIAL HepG2 Assay for human Hepatocyte Nuclear Factor 6 (HNF6) (AID 2282952). The note with it: HepG2 Attagene cis-factorial HNF6 reporter transcription; actives raise or lower the signal. In short, it runs like this:
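Endogenous factor activity read in transiently transfected HepG2 via promoter-regulated reporter transcripts. RNA harvested 24 h post-dosing, reverse-transcribed, PCR-amplified, FAM-labelled, HpaI-digested and resolved by capillary electrophoresis; fitted in both directions against DMSO.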

For assay [5], the target named is Heat shock factor protein 1 (Homo sapiens) (UniProt Q00613). Kind of assay: ATG_HSE_CIS: Attagene CIS-FACTORIAL HepG2 Assay for human Heat Shock Transcription Factor 1 (HSE) (AID 2282953). Particulars: HepG2 HSE cis-reporter, Attagene RNA transcription; actives raise or lower the signal. In short, it runs like this: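 Reporter mRNA induction in HepG2 is measured 24 h after dosing, using transiently transfected multiplexed cis-regulated reporter units. Signal comes from capillary electrophoresis of labelled RT-PCR products, with DMSO as negative control.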
Sequence of Heat shock factor protein 1 (Homo sapiens) (Q00613 whole entry, looked up): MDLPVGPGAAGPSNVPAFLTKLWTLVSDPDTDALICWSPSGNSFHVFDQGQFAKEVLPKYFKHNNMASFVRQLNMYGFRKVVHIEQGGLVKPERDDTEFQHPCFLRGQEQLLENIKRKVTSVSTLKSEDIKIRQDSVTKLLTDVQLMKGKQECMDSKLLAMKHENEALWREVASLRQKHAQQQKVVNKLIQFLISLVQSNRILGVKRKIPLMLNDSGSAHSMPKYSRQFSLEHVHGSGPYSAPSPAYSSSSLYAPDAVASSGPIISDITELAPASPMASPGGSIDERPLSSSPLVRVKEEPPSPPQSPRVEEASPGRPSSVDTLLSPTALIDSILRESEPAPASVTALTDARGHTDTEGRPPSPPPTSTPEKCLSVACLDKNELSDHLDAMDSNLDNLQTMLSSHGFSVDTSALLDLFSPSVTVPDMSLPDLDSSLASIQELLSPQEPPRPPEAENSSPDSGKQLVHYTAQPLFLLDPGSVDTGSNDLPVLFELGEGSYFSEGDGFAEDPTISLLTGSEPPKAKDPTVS

Assay [6] can be described thus: ATG_Sox_CIS: Attagene CIS-FACTORIAL HepG2 Assay for human SRY-box transcription factor (SOX) (AID 2282960). Particulars: HepG2 Attagene cis-factorial SOX reporter, mRNA; actives raise or lower the signal. The method, boiled down:
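Measures mRNA induction of a SOX1-associated reporter in HepG2 after 24 h dosing. Fluorescently labelled RT-PCR fragments are separated by capillary electrophoresis, and gain or loss relative to DMSO control is fitted.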

Assay [7] in a line: ATG_TA_CIS: Attagene CIS-FACTORIAL HepG2 Assay for human TA Basal Promoter (AID 2282964). The note with it: HepG2 Attagene CIS-factorial TA basal promoter reporter; actives raise or lower the signal. The method, boiled down:
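Cis-factorial format in HepG2: reporters report endogenous factors, not chimeric Gal4 fusions. After 24 h treatment, reporter transcripts were measured by RT-PCR-capillary electrophoresis fluorescence, analysed bidirectionally versus DMSO.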

Assay [8] in a line: ATG_TCF_b_cat_CIS: Attagene CIS-FACTORIAL HepG2 Assay for human T-Cell-Factor with beta-catenin (TCF/b-cat) (AID 2282965). Particulars: HepG2 TCF/beta-catenin cis-reporter transcription, actives raise or lower the signal. The method, boiled down:
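Measured: reporter mRNA in HepG2 transiently transfected with cis-promoter reporter units, 24 h after chemical addition. Fitting was bidirectional, DMSO as negative control.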

The nature of assay [9]: ATG_TAL_CIS: Attagene CIS-FACTORIAL HepG2 Assay for human TAL Basal Promoter (AID 2282966).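 Also: background control endpoint measuring basal TAL promoter reporter mRNA not a specific factor.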 Particulars: HepG2 Attagene cis-factorial TAL promoter reporter; actives raise or lower the signal. The method, boiled down:
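Background-control endpoint: basal TAL promoter reporter transcripts in transiently transfected HepG2, measured 24 h after dosing. Read-out by RT-PCR with fluorescent primer extension and capillary electrophoresis; gain or loss of signal fitted relative to DMSO.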

Assay [10] can be described thus: ATG_TGFb_CIS: Attagene CIS-FACTORIAL HepG2 Assay for human Transforming Growth Factor (TGF) (AID 2282967). Particulars: HepG2 Attagene CIS TGFb reporter, mRNA transcription; actives raise or lower the signal. In short, it runs like this: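 Multiplexed cis-reporter HepG2 system, 24 h treatment; mRNA induction read by fluorescence after RT-PCR and CE; DMSO negative control, bidirectional curve fitting.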

Assay [11] has as its target X-box-binding protein 1 (Homo sapiens) (UniProt P17861). The experiment in a line: ATG_Xbp1_CIS: Attagene CIS-FACTORIAL HepG2 Assay for human X-box Binding Protein 1 (XBP1) (AID 2282972). Particulars: HepG2 XBP1 cis-element reporter, Attagene multiplex; actives raise or lower the signal. The method, boiled down:
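Human hepatoma HepG2, cis-element reporter system, 24 h treatment; mRNA quantified by RT-PCR/CE fluorescence; fit relative to DMSO.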

Assay [12] addresses Transcriptional activator Myb (Homo sapiens) (UniProt P10242). Kind of assay: ATG_Myb_CIS: Attagene CIS-FACTORIAL HepG2 Assay for human Myeloblastosis (Myb) Proto-Oncogene Transcription Factor (AID 2282986). The note with it: HepG2 Attagene CIS-FACTORIAL Myb reporter transcription; actives raise or lower the signal. In short, it runs like this:
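Transiently transfected HepG2 cells, treated 24 h. Reporter mRNA quantified by RT-PCR/capillary electrophoresis; bidirectional fit relative to DMSO.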

Assay [13] concerns the target Nuclear respiratory factor 1 (Homo sapiens) (UniProt Q16656). Kind of assay: ATG_NRF1_CIS: Attagene CIS-FACTORIAL HepG2 Assay for human Nuclear Respiratory Factor 1 (NRF1) Orphan Gene (AID 2282987). Particulars: HepG2 NRF1 cis-element reporter, Attagene multiplex; actives raise or lower the signal. In short, it runs like this:
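Cells (HepG2, transient MRTU transfection) are exposed to compound for 24 h, then RNA isolated and reporter mRNA amplified and fluorescently labelled. Fragments are separated by capillary electrophoresis; signal change is fitted bidirectionally relative to DMSO.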

The target in assay [14] is Myc proto-oncogene protein (Homo sapiens) (UniProt P01106). Kind of assay: ATG_Myc_CIS: Attagene CIS-FACTORIAL HepG2 Assay for human Myelocytomatosis (Myc) Proto-Oncogene Transcription Factor (AID 2282990). Particulars: HepG2, Attagene cis-reporter transcription factor activity; actives raise or lower the signal. In short, it runs like this:
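Cells of the HepG2 human liver line bear multiple cis-driven reporter transcription units. Reporter mRNA after 24 h exposure is reverse-transcribed, amplified, labelled and resolved by capillary electrophoresis, with gain- or loss-of-signal fitting relative to DMSO.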

A short description of assay [15]: ATG_NRF2_ARE_CIS: Attagene CIS-FACTORIAL HepG2 Assay for human Nuclear Factor Erythroid 2 Related Factor 2 (NFR2) response to Antioxidant Response Elements (ARE) (AID 2282992).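 As to AC50: reporter mRNA level measured by RT-PCR and capillary electrophoresis fluorescence.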 The note with it: HepG2 Attagene ARE/NRF2 reporter, transcription factor activity; actives raise or lower the signal. The method, boiled down: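 Fluorescence intensity of reporter-specific cDNA fragments, separated by capillary electrophoresis, reflects mRNA induction in transfected HepG2 cells at 24 h. Activity is fitted bidirectionally, DMSO serving as baseline.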

A short description of assay [16]: ATG_Oct_MLP_CIS: Attagene CIS-FACTORIAL HepG2 Assay for human Octamer-Binding Transcription Factor (Oct) (AID 2282993). The note with it: HepG2 Attagene cis-factorial Oct reporter, mRNA; actives raise or lower the signal. In short, it runs like this:
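After 24 h compound exposure, transfected HepG2 cells were lysed for total RNA; reporter-specific cDNA was PCR-amplified, fluorescently labelled and sized by capillary electrophoresis. Bidirectional curve fitting used DMSO as baseline.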

Assay [17] deals with Cellular tumor antigen p53 (Homo sapiens) (UniProt P04637). The experiment in a line: ATG_p53_CIS: Attagene CIS-FACTORIAL HepG2 Assay for human p53 Transcription Factor (AID 2282994). The note with it: HepG2 p53 cis-element reporter, Attagene mRNA; actives raise or lower the signal. In short, it runs like this:
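Transiently transfected HepG2 (multiple cis reporter transcription units); exposure 24 h; reporter RNA via RT-PCR, 6-FAM extension, 2 h HpaI digest at 37 C, CE detection; DMSO baseline.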

Assay [18] is described as follows: ATG_XTT_Cytotoxicity: Cytotoxicity Assessment in the Attagene TRANS-FACTORIAL HepG2 Assay (AID 2283584; active = hit-call score of the fitted dose curve at least 0.9, where 1 is the maximum). In short, it runs like this:
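Viability endpoint from XTT after 24 h chemical exposure of reporter-transfected human HepG2 liver cells; signal loss fitted relative to DMSO negative control.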

Assay [19] can be described thus: ATG_M_06_CIS: Attagene CIS-FACTORIAL HepG2 Assay for M06 Transcription Factor (Internal Marker) (AID 2282950). The note with it: HepG2 Attagene CIS-FACTORIAL M06 internal marker reporter; actives raise or lower the signal. In short, it runs like this:
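Measured 24 h post-dosing in transiently transfected HepG2 cells, this internal-marker endpoint reports reporter mRNA via RT-PCR with fluorescent primer extension and capillary electrophoresis. DMSO served as negative control and baseline for bidirectional fitting.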

Assay [20] concerns the target Nuclear receptor subfamily 1 group I member 2 (Homo sapiens) (UniProt O75469). The experiment in a line: ATG_PXR_TRANS: Attagene TRANS-FACTORIAL HepG2 Assay for human Pregnane X Receptor (PXR) (AID 2283008; active = hit-call score of the fitted dose curve at least 0.9, where 1 is the maximum). The method, boiled down:
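Transient HepG2 transfectants carrying multiplexed reporter transcription units; PXR activity read through a Gal4 chimera. 24 h exposure. RT-PCR/CE fluorescence; upward curve fit referenced to DMSO.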

Records with an inconclusive call do not appear. Activity calls are given as the source filed them. The calls were made as follows, unless noted: active = hit-call score of the fitted dose curve at least 0.9, where 1 is the maximum; inactive = score below 0.9.

Sequence of Cellular tumor antigen p53 (Homo sapiens) (P04637 whole entry, looked up): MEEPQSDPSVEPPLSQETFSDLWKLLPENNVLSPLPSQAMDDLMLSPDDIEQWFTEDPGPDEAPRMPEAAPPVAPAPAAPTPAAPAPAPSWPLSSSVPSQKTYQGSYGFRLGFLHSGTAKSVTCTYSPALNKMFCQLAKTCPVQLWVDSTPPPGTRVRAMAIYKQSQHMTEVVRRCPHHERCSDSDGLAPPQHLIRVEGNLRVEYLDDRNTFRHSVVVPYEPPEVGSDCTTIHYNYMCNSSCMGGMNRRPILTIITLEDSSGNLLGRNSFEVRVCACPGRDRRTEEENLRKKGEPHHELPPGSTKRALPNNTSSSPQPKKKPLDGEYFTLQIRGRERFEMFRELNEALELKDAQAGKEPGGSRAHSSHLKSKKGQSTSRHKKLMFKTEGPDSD
Sequence of Hepatocyte nuclear factor 6 (Homo sapiens) (Q9UBC0 whole entry, looked up): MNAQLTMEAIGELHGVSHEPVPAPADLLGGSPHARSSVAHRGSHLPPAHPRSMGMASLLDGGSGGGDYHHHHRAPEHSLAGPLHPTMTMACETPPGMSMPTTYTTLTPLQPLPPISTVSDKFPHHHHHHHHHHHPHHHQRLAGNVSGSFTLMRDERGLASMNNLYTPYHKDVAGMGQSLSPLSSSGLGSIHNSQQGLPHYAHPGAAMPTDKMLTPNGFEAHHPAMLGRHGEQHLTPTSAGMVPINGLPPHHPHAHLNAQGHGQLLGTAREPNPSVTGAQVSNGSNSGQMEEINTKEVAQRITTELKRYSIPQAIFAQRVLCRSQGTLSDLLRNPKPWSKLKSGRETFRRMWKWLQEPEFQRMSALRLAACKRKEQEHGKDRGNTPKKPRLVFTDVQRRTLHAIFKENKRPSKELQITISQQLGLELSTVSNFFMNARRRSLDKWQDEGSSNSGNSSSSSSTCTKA
Sequence of X-box-binding protein 1 (Homo sapiens) (P17861 whole entry, looked up): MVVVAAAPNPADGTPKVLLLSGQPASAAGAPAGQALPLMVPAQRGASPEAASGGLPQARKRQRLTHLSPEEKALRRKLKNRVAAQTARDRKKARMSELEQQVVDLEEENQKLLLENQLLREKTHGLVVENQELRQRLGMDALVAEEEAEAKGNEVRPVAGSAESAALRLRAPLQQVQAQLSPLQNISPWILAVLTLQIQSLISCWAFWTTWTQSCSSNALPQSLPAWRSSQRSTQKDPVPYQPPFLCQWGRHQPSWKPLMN
Sequence of Nuclear respiratory factor 1 (Homo sapiens) (Q16656 whole entry, looked up, the tested form may be a part): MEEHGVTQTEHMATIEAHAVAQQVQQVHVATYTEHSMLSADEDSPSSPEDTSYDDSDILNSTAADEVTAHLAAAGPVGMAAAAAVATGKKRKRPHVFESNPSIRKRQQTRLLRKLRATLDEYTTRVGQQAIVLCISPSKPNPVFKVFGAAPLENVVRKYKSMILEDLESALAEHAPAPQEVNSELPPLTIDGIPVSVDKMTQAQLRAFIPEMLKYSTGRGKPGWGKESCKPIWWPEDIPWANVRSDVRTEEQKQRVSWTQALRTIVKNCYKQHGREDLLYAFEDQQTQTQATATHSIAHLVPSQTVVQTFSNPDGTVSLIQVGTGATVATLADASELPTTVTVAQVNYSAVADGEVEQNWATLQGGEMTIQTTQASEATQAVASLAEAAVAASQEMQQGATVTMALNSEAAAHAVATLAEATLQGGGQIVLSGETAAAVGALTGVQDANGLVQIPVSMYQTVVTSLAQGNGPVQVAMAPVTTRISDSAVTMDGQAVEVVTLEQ
Sequence of Myc proto-oncogene protein (Homo sapiens) (P01106 whole entry, looked up): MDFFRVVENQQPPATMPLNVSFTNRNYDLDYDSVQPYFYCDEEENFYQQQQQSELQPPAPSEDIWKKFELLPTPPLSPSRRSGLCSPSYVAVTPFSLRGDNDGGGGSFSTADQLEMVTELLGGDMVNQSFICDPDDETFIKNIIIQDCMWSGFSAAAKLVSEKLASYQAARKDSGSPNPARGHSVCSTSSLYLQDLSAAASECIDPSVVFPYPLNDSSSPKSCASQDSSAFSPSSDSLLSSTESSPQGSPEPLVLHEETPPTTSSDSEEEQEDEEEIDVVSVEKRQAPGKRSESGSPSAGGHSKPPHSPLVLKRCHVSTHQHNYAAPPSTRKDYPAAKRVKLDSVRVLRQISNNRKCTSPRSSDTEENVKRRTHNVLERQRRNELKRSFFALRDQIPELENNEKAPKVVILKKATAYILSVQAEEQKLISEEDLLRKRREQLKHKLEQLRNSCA
Sequence of Transcriptional activator Myb (Homo sapiens) (P10242 whole entry, looked up): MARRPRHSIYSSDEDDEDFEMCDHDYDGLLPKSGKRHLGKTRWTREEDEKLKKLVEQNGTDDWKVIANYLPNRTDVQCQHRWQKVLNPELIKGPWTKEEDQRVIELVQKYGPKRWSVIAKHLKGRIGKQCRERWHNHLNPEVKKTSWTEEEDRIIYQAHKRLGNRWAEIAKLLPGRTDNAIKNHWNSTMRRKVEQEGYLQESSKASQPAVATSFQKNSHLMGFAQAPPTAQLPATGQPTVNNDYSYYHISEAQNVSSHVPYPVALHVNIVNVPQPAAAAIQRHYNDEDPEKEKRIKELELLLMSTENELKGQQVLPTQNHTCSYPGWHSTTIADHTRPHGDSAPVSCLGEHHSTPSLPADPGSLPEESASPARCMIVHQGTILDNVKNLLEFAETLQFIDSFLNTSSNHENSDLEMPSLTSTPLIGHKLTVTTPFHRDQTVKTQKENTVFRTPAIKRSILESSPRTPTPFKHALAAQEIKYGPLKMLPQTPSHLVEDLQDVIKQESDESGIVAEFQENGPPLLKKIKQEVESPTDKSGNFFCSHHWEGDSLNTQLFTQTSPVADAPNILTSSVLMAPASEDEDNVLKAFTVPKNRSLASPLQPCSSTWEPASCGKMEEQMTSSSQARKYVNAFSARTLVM
Sequence of Nuclear receptor subfamily 1 group I member 2 (Homo sapiens) (O75469 whole entry, looked up, the tested form may be a part): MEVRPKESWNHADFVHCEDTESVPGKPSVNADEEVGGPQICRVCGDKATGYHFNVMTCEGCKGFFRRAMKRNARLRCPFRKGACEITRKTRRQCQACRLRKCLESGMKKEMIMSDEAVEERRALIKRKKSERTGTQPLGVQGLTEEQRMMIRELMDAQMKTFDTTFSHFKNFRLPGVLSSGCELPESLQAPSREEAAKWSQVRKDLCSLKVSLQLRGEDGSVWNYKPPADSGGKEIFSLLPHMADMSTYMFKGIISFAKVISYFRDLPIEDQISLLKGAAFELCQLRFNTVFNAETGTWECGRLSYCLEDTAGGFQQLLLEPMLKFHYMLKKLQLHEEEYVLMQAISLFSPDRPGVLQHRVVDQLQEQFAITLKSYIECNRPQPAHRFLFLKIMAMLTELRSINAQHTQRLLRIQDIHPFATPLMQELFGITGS

With `O=C(O)c1ccccc1C(=O)O`, the call in assay [1], in assay [2], in assay [3], in assay [4], in assay [5] and in [6] was inactive. In addition, the compound was classed as inactive in assay [7], in assay [8], in assay [9], in [10], in [11] and in assay [12]. In addition, the call in assay [13], in [14], in assay [15], in assay [16], in assay [17] and in assay [18] was inactive.
As for `CC(O)(P(=O)(O)O)P(=O)(O)O`, the compound was called inactive in assay [1], in [19], in assay [4], in assay [5], in assay [7] and in [8]. The compound was called inactive in assay [9], in assay [10], in assay [11], in assay [12], in assay [13] and in [14]. In addition, the outcome in assay [15], in [16] and in assay [18] was inactive.
Turning to `CC1=C(CC=O)C(C)(C)CCC1`, the call in assay [1], in assay [2], in assay [19], in assay [3], in [4] and in assay [5] was inactive. For the same compound, the compound was called inactive in [6], in assay [7], in assay [8], in [10], in [11] and in assay [12]. The outcome in [13], in assay [14], in assay [16] and in assay [17] was inactive. The concentration at half-maximal activity (AC50) in assay [15] was 30.2 µM (active); in assay [20], 1.38 µM (active).
For `CC(C)CC(=O)O`, the call in assay [1], in [2], in assay [19], in assay [3], in assay [4] and in [5] was inactive. The outcome in assay [6], in [7], in assay [8], in [9], in assay [10] and in assay [11] was inactive. The compound was classed as inactive in [12], in [13], in assay [14], in assay [15], in assay [16] and in assay [17]. In assay [18], the outcome was inactive.
